Assay results as given in the supplement of paper PMC10849652.
About 8,800 targets were measured; listed, in parts, are those with a hit and a random draw of the rest. About 0.5% of all pairs of compound and target were hits. Values without a mark were called inactive.

Assays:
Assay in all cases: log2 fold change, soluble protein after heating vs DMSO (PISA); higher = thermal stabilisation; K562 lysate, 10 uM; active = over 0.2 and 3.5 SD of the protein, either way, in both replicates (recomputed)
vemurafenib = compound: CCCS(=O)(=O)Nc1ccc(F)c(C(=O)c2c[nH]c3ncc(-c4ccc(Cl)cc4)cc23)c1F [vemurafenib]
How it was run: (§1)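 Quantification was by TMTpro 16plex LC-MS/MS with equalised channel sums, applied to the supernatant after 21,000xg for 90 min. Samples were crude K562 extract at 1 mg/mL protein in PBS pH 7.4 with 1 mM MgCl2, treated with 10 μM compound for 30 min, heated for 3 min across 48°C-58°C, pooled and brought to 0.5% NP-40 at 4°C. Values are log-two fold changes in thermal stability relative to solvent controls, from duplicates.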

[1] = compound: CCCS(=O)(=O)Nc1ccc(F)c(C(=O)c2c[nH]c3ncc(Cl)cc23)c1F
How it was run: as §1

barasertib = compound: CCN(CCCOc1ccc2c(Nc3cc(CC(=O)Nc4cccc(F)c4)[nH]n3)ncnc2c1)CCOP(=O)(O)O [barasertib]
How it was run: as §1

[2] = compound: CC[C@@H]1C(=O)N(C)c2cnc(Nc3ccc(C(=O)NC4CCN(C)CC4)cc3OC)nc2N1C1CCCC1
How it was run: as §1

volasertib = compound: CC[C@@H]1C(=O)N(C)c2cnc(Nc3ccc(C(=O)N[C@H]4CC[C@H](N5CCN(CC6CC6)CC5)CC4)cc3OC)nc2N1C(C)C [volasertib]
How it was run: as §1

[3] = compound: CCn1c(C(=O)N(C2CC2)C2CC2)cc2c3c(ncn3C)c(Nc3cc(C)n(C)n3)nc21
How it was run: as §1

[4] = compound: CCn1cc(-c2ccnc3[nH]c(-c4cccc(CN(C)C)c4)cc23)c(-c2ccc(NC(=O)N(C)C)cc2)n1
How it was run: as §1

[5] = compound: CN1CCC(CNc2ccc3ncc(-c4cccc(OC(F)(F)F)c4)n3n2)CC1
How it was run: as §1

saracatinib = compound: CN1CCN(CCOc2cc(OC3CCOCC3)c3c(Nc4c(Cl)ccc5c4OCO5)ncnc3c2)CC1 [saracatinib]
How it was run: as §1

sotrastaurin = compound: CN1CCN(c2nc(C3=C(c4c[nH]c5ccccc45)C(=O)NC3=O)c3ccccc3n2)CC1 [sotrastaurin]
How it was run: as §1

alvocidib = compound: CN1CC[C@H](c2c(O)cc(O)c3c(=O)cc(-c4ccccc4Cl)oc23)[C@H](O)C1 [alvocidib]
How it was run: as §1

Tubastatin A = compound: CN1CCc2c(c3ccccc3n2Cc2ccc(C(=O)NO)cc2)C1 [Tubastatin A]
How it was run: as §1

[6] = compound: CNC(=O)C1=CC=CC=C1NC2=NC(=NC=C2Cl)NC3=C(C=C(C=C3)N4CCOCC4)OC
How it was run: as §1

defactinib = compound: CNC(=O)c1ccc(Nc2ncc(C(F)(F)F)c(NCc3nccnc3N(C)S(C)(=O)=O)n2)cc1 [defactinib]
How it was run: as §1

[7] = compound: CNc1nc(-c2ccc3c(N)n[nH]c3c2)cc(N2C[C@@H](C(=O)NC3CCCCC3)CC[C@H]2C)n1
How it was run: as §1

encorafenib = compound: COC(=O)N[C@@H](C)CNc1nccc(-c2cn(C(C)C)nc2-c2cc(Cl)cc(NS(C)(=O)=O)c2F)n1 [encorafenib]
How it was run: as §1

[8] = compound: COC(=O)[C@H](CCSC)NC(=O)C1=C(C=C(C=C1)NC[C@H](CS)N)C2=CC=CC=C2
How it was run: as §1

alisertib = compound: COc1cc(Nc2ncc3c(n2)-c2ccc(Cl)cc2C(c2c(F)cccc2OC)=NC3)ccc1C(=O)O [alisertib]
How it was run: as §1

[9] = compound: COc1cc2nc(-c3cc(F)ccc3O)nc(N[C@@H]3CNC[C@H]3C(C)(C)O)c2cc1OC
How it was run: as §1

gefitinib = compound: COc1cc2ncnc(Nc3ccc(F)c(Cl)c3)c2cc1OCCCN1CCOCC1 [gefitinib]
How it was run: as §1

Sequence of UniProt P35711 (P35711 whole entry, looked up): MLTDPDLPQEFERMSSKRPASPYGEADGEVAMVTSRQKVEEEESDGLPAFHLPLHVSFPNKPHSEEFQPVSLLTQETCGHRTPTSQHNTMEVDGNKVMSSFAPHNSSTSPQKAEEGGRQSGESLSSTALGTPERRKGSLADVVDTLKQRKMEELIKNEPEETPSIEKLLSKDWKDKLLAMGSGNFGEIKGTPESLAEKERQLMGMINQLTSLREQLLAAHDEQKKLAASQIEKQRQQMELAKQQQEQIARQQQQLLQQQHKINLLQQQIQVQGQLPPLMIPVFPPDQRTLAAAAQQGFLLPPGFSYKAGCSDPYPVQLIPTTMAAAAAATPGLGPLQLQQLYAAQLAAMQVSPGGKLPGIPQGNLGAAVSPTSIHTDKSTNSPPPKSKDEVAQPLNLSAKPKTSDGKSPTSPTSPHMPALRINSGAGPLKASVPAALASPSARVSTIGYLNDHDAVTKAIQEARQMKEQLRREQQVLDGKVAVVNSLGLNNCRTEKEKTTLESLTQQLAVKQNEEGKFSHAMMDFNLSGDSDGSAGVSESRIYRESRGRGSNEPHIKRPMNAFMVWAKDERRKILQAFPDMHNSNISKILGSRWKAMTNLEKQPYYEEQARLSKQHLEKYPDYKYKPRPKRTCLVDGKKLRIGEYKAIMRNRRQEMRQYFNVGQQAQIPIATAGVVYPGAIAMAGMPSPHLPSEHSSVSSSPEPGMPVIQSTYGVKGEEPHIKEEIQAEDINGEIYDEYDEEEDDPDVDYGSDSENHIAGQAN
Sequence of UniProt P53985 (P53985 whole entry, looked up): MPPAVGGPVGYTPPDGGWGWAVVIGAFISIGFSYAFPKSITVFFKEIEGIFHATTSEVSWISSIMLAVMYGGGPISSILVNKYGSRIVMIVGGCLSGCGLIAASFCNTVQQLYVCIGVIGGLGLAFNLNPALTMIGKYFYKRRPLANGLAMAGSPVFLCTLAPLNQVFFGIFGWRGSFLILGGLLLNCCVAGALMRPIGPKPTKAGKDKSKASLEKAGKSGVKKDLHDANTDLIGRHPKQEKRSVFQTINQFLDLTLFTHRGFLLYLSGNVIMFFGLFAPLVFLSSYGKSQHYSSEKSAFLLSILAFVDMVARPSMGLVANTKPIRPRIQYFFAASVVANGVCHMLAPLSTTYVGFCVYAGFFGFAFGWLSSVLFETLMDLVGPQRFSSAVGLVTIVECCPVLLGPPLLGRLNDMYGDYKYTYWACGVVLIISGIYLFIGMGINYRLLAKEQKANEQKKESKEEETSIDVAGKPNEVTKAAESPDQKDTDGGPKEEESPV
Sequence of UniProt Q15506 (Q15506 whole entry, looked up): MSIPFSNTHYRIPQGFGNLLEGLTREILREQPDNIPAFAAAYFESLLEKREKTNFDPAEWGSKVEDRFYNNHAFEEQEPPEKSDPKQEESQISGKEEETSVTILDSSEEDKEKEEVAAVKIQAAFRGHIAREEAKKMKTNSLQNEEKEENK
Sequence of UniProt O95149 (O95149 whole entry, looked up): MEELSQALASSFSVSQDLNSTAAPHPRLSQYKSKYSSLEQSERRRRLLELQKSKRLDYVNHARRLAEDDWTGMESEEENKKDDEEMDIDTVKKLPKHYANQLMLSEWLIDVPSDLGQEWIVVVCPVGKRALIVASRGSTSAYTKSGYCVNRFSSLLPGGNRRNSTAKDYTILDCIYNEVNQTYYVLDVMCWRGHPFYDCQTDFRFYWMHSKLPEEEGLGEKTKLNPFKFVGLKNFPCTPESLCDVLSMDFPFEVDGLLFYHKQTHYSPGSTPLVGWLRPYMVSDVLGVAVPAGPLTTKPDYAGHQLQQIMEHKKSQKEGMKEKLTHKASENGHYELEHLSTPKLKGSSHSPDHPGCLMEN
Sequence of UniProt Q9UL54 (Q9UL54 whole entry, looked up): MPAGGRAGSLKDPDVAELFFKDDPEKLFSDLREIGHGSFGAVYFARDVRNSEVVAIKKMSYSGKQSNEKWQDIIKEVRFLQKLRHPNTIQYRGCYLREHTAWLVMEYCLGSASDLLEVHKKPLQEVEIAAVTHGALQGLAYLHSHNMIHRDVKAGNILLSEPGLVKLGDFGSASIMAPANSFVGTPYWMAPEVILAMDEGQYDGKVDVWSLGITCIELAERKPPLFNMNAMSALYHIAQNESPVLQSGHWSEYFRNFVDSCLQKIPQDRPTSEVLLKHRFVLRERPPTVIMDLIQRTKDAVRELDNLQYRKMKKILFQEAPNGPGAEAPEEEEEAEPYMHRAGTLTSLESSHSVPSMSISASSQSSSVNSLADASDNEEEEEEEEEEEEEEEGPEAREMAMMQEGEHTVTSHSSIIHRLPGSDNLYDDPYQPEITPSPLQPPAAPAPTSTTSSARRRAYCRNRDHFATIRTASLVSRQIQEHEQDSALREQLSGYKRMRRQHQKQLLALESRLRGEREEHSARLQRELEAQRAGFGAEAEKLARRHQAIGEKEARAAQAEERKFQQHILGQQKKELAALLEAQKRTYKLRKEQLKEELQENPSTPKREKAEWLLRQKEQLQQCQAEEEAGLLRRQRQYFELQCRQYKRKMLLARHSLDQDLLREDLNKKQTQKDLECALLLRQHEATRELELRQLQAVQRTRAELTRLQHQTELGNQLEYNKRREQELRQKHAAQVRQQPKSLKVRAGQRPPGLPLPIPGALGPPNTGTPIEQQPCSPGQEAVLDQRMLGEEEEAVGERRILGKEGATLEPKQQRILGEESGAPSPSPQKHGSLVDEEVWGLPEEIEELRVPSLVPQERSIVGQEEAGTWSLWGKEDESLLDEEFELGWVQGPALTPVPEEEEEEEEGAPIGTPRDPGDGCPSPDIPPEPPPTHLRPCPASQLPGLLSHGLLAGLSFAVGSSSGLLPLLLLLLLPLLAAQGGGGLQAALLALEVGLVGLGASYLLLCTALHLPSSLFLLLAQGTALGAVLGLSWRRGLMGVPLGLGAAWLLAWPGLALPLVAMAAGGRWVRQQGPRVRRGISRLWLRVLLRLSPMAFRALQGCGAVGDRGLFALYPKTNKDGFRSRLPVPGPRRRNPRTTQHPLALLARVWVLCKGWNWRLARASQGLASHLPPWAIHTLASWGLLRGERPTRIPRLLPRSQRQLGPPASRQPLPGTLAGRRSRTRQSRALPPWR
Sequence of UniProt Q6NXT4 (Q6NXT4 whole entry, looked up): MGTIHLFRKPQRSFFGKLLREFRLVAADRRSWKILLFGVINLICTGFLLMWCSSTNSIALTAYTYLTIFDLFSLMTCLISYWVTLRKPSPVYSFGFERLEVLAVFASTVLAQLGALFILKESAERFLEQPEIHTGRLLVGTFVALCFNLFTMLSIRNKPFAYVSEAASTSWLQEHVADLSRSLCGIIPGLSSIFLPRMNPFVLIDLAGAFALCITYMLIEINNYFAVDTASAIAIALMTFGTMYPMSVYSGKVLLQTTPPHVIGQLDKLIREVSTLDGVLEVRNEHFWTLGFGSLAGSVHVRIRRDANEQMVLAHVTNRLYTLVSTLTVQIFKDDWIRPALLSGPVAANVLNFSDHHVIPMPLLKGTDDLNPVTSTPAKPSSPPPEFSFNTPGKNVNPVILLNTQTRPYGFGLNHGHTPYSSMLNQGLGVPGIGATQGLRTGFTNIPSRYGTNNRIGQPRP
Sequence of UniProt Q86US8 (Q86US8 whole entry, looked up): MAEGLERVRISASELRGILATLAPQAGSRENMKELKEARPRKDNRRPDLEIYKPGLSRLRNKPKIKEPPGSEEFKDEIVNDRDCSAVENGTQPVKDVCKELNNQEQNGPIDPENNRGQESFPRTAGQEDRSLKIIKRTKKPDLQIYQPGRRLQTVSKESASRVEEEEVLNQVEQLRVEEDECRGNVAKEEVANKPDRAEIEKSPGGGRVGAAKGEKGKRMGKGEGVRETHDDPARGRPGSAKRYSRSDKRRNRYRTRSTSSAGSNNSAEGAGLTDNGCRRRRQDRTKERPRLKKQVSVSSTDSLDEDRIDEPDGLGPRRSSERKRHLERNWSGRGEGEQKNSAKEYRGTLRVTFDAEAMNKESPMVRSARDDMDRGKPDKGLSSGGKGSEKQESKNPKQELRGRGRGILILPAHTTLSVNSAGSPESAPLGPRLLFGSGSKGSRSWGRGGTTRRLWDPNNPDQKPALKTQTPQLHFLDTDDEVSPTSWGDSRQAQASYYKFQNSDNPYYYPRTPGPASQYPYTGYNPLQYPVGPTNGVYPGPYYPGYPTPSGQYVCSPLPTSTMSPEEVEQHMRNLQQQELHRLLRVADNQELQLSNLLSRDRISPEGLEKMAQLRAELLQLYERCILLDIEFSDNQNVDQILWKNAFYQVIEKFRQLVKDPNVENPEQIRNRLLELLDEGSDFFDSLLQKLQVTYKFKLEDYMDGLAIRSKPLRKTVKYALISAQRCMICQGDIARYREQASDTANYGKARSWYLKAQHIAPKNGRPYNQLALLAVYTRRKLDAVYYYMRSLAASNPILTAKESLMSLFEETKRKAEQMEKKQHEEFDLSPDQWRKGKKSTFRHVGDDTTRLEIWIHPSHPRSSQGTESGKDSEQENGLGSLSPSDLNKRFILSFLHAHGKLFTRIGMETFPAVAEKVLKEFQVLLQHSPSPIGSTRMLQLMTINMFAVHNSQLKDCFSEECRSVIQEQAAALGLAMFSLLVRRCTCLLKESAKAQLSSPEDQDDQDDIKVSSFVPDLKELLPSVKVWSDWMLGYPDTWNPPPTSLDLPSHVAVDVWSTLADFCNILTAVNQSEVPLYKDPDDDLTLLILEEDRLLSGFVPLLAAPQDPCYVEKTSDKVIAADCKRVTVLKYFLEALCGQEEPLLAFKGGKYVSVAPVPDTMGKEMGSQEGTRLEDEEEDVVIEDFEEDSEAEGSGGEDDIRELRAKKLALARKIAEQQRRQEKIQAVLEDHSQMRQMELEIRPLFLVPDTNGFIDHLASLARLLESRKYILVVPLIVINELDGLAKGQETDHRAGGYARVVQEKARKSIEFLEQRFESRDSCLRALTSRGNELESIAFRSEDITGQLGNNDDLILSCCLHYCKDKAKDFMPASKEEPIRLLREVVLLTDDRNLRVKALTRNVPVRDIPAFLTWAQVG

Target	log2 fold change (vemurafenib)	log2 fold change [1]	log2 fold change (barasertib)	log2 fold change [2]	log2 fold change (volasertib)	log2 fold change [3]	log2 fold change [4]	log2 fold change [5]	log2 fold change (saracatinib)	log2 fold change (sotrastaurin)	log2 fold change (alvocidib)	log2 fold change (Tubastatin A)	log2 fold change [6]	log2 fold change (defactinib)	log2 fold change [7]	log2 fold change (encorafenib)	log2 fold change [8]	log2 fold change (alisertib)	log2 fold change [9]	log2 fold change (gefitinib)
SPATA5L1 (UniProt Q9BVQ7)	0.03	0.015	0.052	-0.058	-0.135	0.014	-0.023	0.012	0.024	0.015	0.022	-0.16	0.019	0.036	0.23	0	-0.061	0.024	-0.052	-0.013
SLC16A1 (UniProt P53985)	0.026	-0.015	-0.051	0.07	0.043	-0.034	-0.419 (active)	0.256 (active)	-0.003	0.02	-0.133	-0.012	0.042	-0.007	0.024	-0.016	-0.059	0.045	0.018	0.032
SMG6 (UniProt Q86US8)	0.12	-0.006	0.014	-0.139	-0.031	0.038	-0.16	0.141	0.036	0.098	-0.067	-0.062	-0.112	-0.027	-0.059	0.148	-0.01	-0.044	0.008	-0.069
SLC7A5 (UniProt Q01650)	-0.027	-0.017	-0.038	-0.031	0.06	-0.001	-0.312 (active)	0.183	0.056	0.046	-0.142	0.012	-0.047	-0.044	0.046	-0.001	-0.084	-0.002	0.021	0.006
SOX5 (UniProt P35711)	0.141	0.175	0.048	0.176	-0.034	0.049	-0.043	-0.043	0.076	-0.131	0.048	-0.113	-0.219	0.017	0.074	0.034	-0.025	–	-0.104	–
SSU72 (UniProt Q9NP77)	-0.018	0.001	0.018	-0.064	-0.045	-0.049	-0.325 (active)	0.171	-0.001	0.018	-0.127	-0.05	-0.035	-0.026	-0.032	-0.04	0.183	-0.016	-0.013	-0.004
SURF2 (UniProt Q15527)	-0.009	-0.002	-0.007	0.049	0.002	0.127	-0.063	0.02	0.004	-0.007	-0.02	-0.276	–	0.016	0.013	-0.001	-0.319 (active)	-0.005	0.011	-0.041
SPA17 (UniProt Q15506)	-0.013	-0.004	0.021	0.005	0.09	0.022	-0.639 (active)	0.245	0.004	0.021	-0.208	0.021	–	0.056	0.038	-0.007	-0.032	–	-0.038	–
SLC30A6 isoform 2 (UniProt Q6NXT4)	-0.098	0.018	0.146	0.105	0.001	-0.03	-0.127	0.063	–	-0.004	0.023	0.126	0.016	0.011	–	0.003	-0.322 (active)	0.003	-0.18	-0.005
SNUPN (UniProt O95149)	-0.008	0.007	0.06	-0.082	0.04	0.051	-0.024	-0.036	–	0.028	0.012	0.028	-0.173	-0.066	–	0.006	0.155	-0.007	-0.009	0.076
SMARCAD1 isoform 2 (UniProt Q9H4L7)	0.014	0.034	0.021	-0.039	-0.048	0.017	-0.005	-0.057	0.008	0.002	-0.007	-0.13	0.037	0.03	0.003	0.029	0.052	-0.018	0.004	0.028
TAOK2 (UniProt Q9UL54)	-0.039	-0.041	0.059	0.021	-0.056	-0.077	-0.005	-0.003	-0.005	0.109	-0.053	0.046	–	-0.001	-0.015	-0.033	0.055	0.02	0.02	-0.009
